# Measurements from PubChem BioAssay (NCATS).
# Values joined by “and” are separate entries in the source; they are usually repeats but may differ in a detail not shown here. Equal entries are not always repeated. Results filed as inconclusive are left out. Where a structure was tested more than once in an assay, its records may differ in their call. Active and inactive are the calls of the source. Unless noted, calls follow the shape of the dose curve; as a rule, active = well fitted curve in the direction sought with a large enough effect; inconclusive = small, poorly fitted or top-dose-only effect, or another doubt; inactive = no such curve, though single readings can be large; an effect the other way counts as inactive or inconclusive.
# Columns and labels:
# [1] = qHTS to identify inhibitors of the type 1 interferon - major histocompatibility complex class I in skeletal muscle: primary screen against the NCATS Mechanism Interrogation Plate v5.0 (MIPE) Libary (AID 1347411); also: nearly all actives have a fitted effect of over 65% in size; also: potency is read from the fitted curve at half-maximal effect;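 as to activity change, negative = inhibition: plate controls were vehicle for no effect and reference inhibitor for full effect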
# Outline: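 Immortalized human C25cl48 myoblasts with HiBit knocked into endogenous HLA-B*08:01 were stimulated with 4.0 ng/ml IFN-beta and exposed to compounds (11-point 1:3 titration, top 46 uM final) for 24 hrs at 37 C; HiBiT lytic luminescence measured.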
# [2] = molecular target: Glutathione peroxidase 1 (Homo sapiens) (UniProt P07203); assay: Primary qHTS Assay for Inhibitors of Recombinant Selenoprotein Glutathione Peroxidase 1 (GPX1) (AID 1845191); also: nearly all actives have a fitted effect of over 65% in size
# Chain of Glutathione peroxidase 1 (Homo sapiens) (P07203 whole entry, looked up): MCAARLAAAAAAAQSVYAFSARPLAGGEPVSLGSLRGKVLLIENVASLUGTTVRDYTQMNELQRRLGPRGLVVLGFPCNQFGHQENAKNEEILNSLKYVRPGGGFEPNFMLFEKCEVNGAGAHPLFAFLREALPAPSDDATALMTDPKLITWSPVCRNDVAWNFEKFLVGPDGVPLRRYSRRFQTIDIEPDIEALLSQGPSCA
# Outline: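 Recombinant GPX1 (10 nM final) was preincubated with compound for 30 min at room temperature, then reacted with 1 mM GSH, 0.5 mM CHP, 0.5 mM NADPH and 100 nM glutathione reductase; NADPH fluorescence (340/450 nm) was read at 0 and 15 min.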
# [3] = molecular target: Phospholipid hydroperoxide glutathione peroxidase GPX4 (Homo sapiens) (UniProt P36969); assay: Primary qHTS Assay for Inhibitors of Recombinant Selenoprotein Glutathione Peroxidase 4 (GPX4) (AID 1845192); conditions: outcome: dose series up to 50 µM unless noted; also: nearly all actives have a fitted effect of over 65% in size; also: potency is read from the fitted curve at half-maximal effect; as to activity change, negative = inhibition: % is scaled to controls: 0 for no effect and ±100 for the full control effect
# Chain of Phospholipid hydroperoxide glutathione peroxidase GPX4 (Homo sapiens) (P36969 whole entry, looked up): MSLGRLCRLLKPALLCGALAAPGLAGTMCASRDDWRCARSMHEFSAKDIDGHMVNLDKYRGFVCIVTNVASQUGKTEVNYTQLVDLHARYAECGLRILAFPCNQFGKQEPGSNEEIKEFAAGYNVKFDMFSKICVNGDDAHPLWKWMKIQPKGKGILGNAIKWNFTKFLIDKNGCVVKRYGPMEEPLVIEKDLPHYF
# Outline: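 GR-coupled readout: 100 nM GR, 1 mM GSH, 0.5 mM NADPH; NADPH fluorescence (ex 340/em 450 nm) read at t=0 and after 15 min RT. GPX4 200 nM, preincubated 30 min with compound; substrate 0.5 mM CHP.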
# [4] = qHTS drug screen for cell cycle checkpoint inhibitors in PARPi-resistant BRCA-mutant ovarian cancer cell lines. (AID 1963452; calls by dose curve); conditions: PEO1/OlaR viability, CellTiter-Glo luminescence, 96 h, stronger effect = lower value
# Outline: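 PEO1, PEO4 and PEO1/OlaR ovarian cancer cells, 600 per well, exposed 96 h at 37C to a dilution series. Viability read by CellTiter-Glo luminescence, normalized to DMSO and empty wells; activity summarized as Z-AUC.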
# [5] = NCATS anti-infectives library activity on HEK293 viability as a counter-qHTS vs the C. elegans viability qHTS (AID 1745854); also: % is scaled to controls: 0 for no effect and ±100 for the full control effect
# Outline: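 HEK293 cells, 1500 per well, exposed 24 hr at 37C in 5% CO2 to compounds in a 1:5 titration, up to 41.7 uM final. Viability read as CellTiter-Glo luminescence after 10 min at room temperature.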
# [6] = Primary qHTS for inhibitors of nuclear receptor binding SET domain protein 2 (NSD2) in an RCH-ACV wild type WT cells (2C) (AID 1645877); also: potency is read from the fitted curve at half-maximal effect; nearly all actives have a fitted effect of over 70% in size
# [7] = Primary qHTS for inhibitors of nuclear receptor binding SET domain protein 2 (NSD2) in an isogenic RCH-ACV NSD2 p.E1099K mutant (9B) (AID 1645876); also: potency is read from the fitted curve at half-maximal effect; nearly all actives have a fitted effect of over 70% in size
# [8] = qHTS assay to identify inhibitors of the type 1 interferon - major histocompatibility complex class I in skeletal muscle: Counter screen cell viability and HiBit confirmation (AID 1347412); conditions: iHSKM muscle cells + IFN-b, HiBiT or CellTiter-Glo, 24 h; for activity change, negative = inhibition: at 45.9 µM (top of the series); also: potency is read from the fitted curve at half-maximal effect; as to activity change, negative = inhibition: % is scaled to controls: 0 for no effect and ±100 for the full control effect; as to all read-outs here: nearly all actives have a fitted effect of over 60% in size
# Outline: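 Human myoblast knock-in line, 4.0 ng/ml IFN-beta stimulation, 24 h compound treatment. Endpoints: HiBiT lytic luminescence (HLA-B level) and CellTiter Glo (ATP). Dosing 12 concentrations, 3-fold steps, 46 uM highest final.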
# [9] = molecular target: ATP-dependent 6-phosphofructokinase (Trypanosoma brucei brucei) (UniProt O15648); assay: qHTS Assay to Find Inhibitors of T. brucei phosphofructokinase: hit validation (AID 492961);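 also: luminescence reports ADP formed as PFK phosphorylates fructose-6-phosphate with ATP; % is scaled to controls: 0 for no effect and ±100 for the full control effect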
# Chain of ATP-dependent 6-phosphofructokinase (Trypanosoma brucei brucei) (O15648 whole entry, looked up): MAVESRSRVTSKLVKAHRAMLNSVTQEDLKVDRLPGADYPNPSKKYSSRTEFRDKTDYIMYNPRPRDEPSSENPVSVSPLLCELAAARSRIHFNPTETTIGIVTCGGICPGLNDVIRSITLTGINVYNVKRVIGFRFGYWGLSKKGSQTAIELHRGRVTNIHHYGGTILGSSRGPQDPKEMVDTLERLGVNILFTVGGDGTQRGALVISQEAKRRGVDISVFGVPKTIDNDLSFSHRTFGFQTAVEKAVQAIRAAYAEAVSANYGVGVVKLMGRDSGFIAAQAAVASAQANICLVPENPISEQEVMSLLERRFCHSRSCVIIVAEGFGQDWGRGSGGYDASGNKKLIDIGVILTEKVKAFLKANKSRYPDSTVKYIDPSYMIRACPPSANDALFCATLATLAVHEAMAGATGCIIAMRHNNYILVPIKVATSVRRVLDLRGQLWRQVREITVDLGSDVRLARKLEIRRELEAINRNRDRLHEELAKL
# Outline: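 PFK 1.25 nM, F6P 0.5 mM, ATP 0.1 mM, MgCl2 5 mM, 0.1 M TEA pH 8.0, Tween20 0.01%, BSA 0.1%; 45 min RT. ADP-Glo two-step detection, luminescence. qHTS titration; curve fitting with curve-class categorization.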
# [10] = S16 Schwann cell viability assay (CellTiter-Glo assay) (AID 624031);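 also: native untransfected S16 rat Schwann cells; cellular ATP luminescence as a viability measure; plate controls were DMSO-treated cells for no effect and cell-free wells for full effect; nearly all actives have a fitted effect of over 70% in size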
# Outline: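 Parental S16 cells, 24 h compound, 37 °C. ATP-luminescence viability; DMSO = 0% activity, empty wells as reference; curves classified by fit quality and efficacy.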
# [11] = measured here: PEO1 parental Z-AUC
structure (smiles),measurement,setting,value
CCOCOC[C@H](C[C@H](C)C(=O)NO)NC(=O)c1ccc(Oc2ccccc2)cc1,Potency,[1],inactive
same,Potency,[2],inactive
same,Potency,[3],inactive
same,Z-AUC,[4],0.6 (inactive)
same,Z-AUC,[4]; [11],0.894
same,Z-AUC,[4]; measured here: PEO4 Z-AUC,1.19
CN1C[C@@H]2c3ccccc3Oc3ccc(Cl)cc3[C@H]2C1,Potency,[1],inactive
same,Potency,[2],inactive
same,Potency,[3],inactive
same,Z-AUC,[4],1.28 (inactive)
same,Z-AUC,[4]; [11],1.52
same,Z-AUC,[4]; measured here: PEO4 Z-AUC,1.41
CC(C)OC(=O)[C@H](C)N[P@](=O)(OC[C@H]1O[C@@H](n2ccc(=O)[nH]c2=O)[C@](C)(F)[C@@H]1O)Oc1ccccc1,Potency,[1],inactive
same,Potency,[5],inactive
same,Z-AUC,[4],-0.0429 (inactive)
same,Z-AUC,[4]; [11],0.659
same,Z-AUC,[4]; measured here: PEO4 Z-AUC,0.765
C[C@@H](O)[C@@H](C)Oc1nc(Nc2ccc(S(=N)(=O)C3CC3)cc2)ncc1C(F)(F)F (stereo partly specified),Potency,[1],20.8 µM (active)
same,Potency,[2],inactive
same,Potency,[3],inactive
same,Z-AUC,[4],-1.04 (inactive)
same,Z-AUC,[4]; [11],-0.0707
same,Z-AUC,[4]; measured here: PEO4 Z-AUC,-0.563
OCCOc1ccc(/C(=C(/CCCl)c2ccccc2)c2ccccc2)cc1,Potency,[1],inactive
same,Potency,[2],inactive
same,Potency,[3],inactive
same,Z-AUC,[4],-0.111 (inactive)
same,Z-AUC,[4]; [11],0.225
same,Z-AUC,[4]; measured here: PEO4 Z-AUC,0.557
C=C1/C(=C/C=C2\CCCC3(C)[C@@H]([C@H](C)/C=C/C=C/C(O)(CC)CC)CC[C@@H]23)C[C@@H](O)C[C@@H]1O (stereo partly specified),Potency,[1],inactive
same,Potency,[6],18.6 µM (active)
same,Potency,[2],inactive
same,Potency,[3],inactive and 15.8 µM (active)
same,Z-AUC,[4],-0.128 (inactive)
same,Z-AUC,[4]; [11],-0.195
same,Z-AUC,[4]; measured here: PEO4 Z-AUC,-0.444
COc1cc(-c2cn(C)c(=O)c3cnccc23)c(OC)cc1CN(C)C,Potency,[1],inactive
same,Potency,[6],8.33 µM (active)
same,Potency,[2],inactive
same,Z-AUC,[4],-0.443 (inactive)
same,Z-AUC,[4]; [11],-0.655
same,Z-AUC,[4]; measured here: PEO4 Z-AUC,-0.662
CC(C)Oc1ccc(-c2nn([C@@H](C)c3oc4ccc(F)cc4c(=O)c3-c3cccc(F)c3)c3ncnc(N)c23)cc1F,Potency,[1],inactive
same,Potency,[2],inactive
same,Potency,[3],inactive
C=CC(=O)N[C@H]1CCOC[C@H]1Nc1ncc2cc(-c3c(Cl)c(OC)cc(OC)c3Cl)ccc2n1,Potency,[1],inactive
same,Potency,[2],inactive
same,Potency,[3],inactive
same,Z-AUC,[4],1.21 (inactive)
same,Z-AUC,[4]; [11],0.408
same,Z-AUC,[4]; measured here: PEO4 Z-AUC,0.57
Cc1[nH]nc2ncc(C(=O)N3CCC[C@H]3c3ccc(Cl)cc3)cc12,Potency,[1],inactive
same,Potency,[6],0.296 µM (active)
same,Potency,[3],inactive
same,Z-AUC,[4],-0.0587 (inactive)
same,Z-AUC,[4]; [11],0.0336
same,Z-AUC,[4]; measured here: PEO4 Z-AUC,-0.0502
CC(C)C[C@H](NC(=O)[C@H](Cc1ccccc1)NC(=O)OCc1ccccc1)C(=O)C=O,Potency,[1],inactive
same,Potency,[2],inactive
same,Potency,[3],inactive
same,Z-AUC,[4],0.592 (inactive)
same,Z-AUC,[4]; [11],0.57
same,Z-AUC,[4]; measured here: PEO4 Z-AUC,0.338
CCCN(CCC)C(=O)C1=Cc2ccc(-c3ccc(C(=O)N4CCCC4)cc3)cc2N=C(N)C1,Potency,[1],inactive
same,Potency,[6],18.6 µM (active)
same,Potency,[2],inactive
same,Z-AUC,[4],0.263 (inactive)
same,Z-AUC,[4]; [11],-0.15
same,Z-AUC,[4]; measured here: PEO4 Z-AUC,-0.0193
Nc1nc(OC(c2ccc(-c3cccc(F)c3)cc2)C(F)(F)F)cc(-c2ccc(C[C@H](N)C(=O)O)cc2)n1 (stereo partly specified),Potency,[1],inactive
same,Potency,[2],inactive
same,Potency,[3],inactive
same,Z-AUC,[4],-0.825 (inactive)
same,Z-AUC,[4]; [11],-0.615
same,Z-AUC,[4]; measured here: PEO4 Z-AUC,-0.247
C[C@H]1CN(C2COC2)CCN1c1ccc(Nc2cc(-c3ccnc(N4CCn5c(cc6c5CC(C)(C)C6)C4=O)c3CO)cn(C)c2=O)nc1,Potency,[1],inactive
same,Potency,[2],inactive
same,Potency,[3],inactive
same,Z-AUC,[4],-0.103 (inactive)
same,Z-AUC,[4]; [11],0.727
same,Z-AUC,[4]; measured here: PEO4 Z-AUC,0.518
Cc1cc(Oc2ccc3nc(COc4ccc(CC5SC(=O)NC5=O)cc4)n(C)c3c2)cc(C)c1N (stereo unspecified),Potency,[1],inactive
same,Potency,[2],inactive
same,Z-AUC,[4],-0.262 (inactive)
same,Z-AUC,[4]; [11],0.128
same,Z-AUC,[4]; measured here: PEO4 Z-AUC,-0.444
CN(C)Cc1ccc(S(=O)(=O)n2ccc(/C=C/C(=O)NO)c2)cc1,Potency,[7],1.86 µM (active)
same,Potency,[6],1.86 µM (active)
same,Potency,[5],inactive
same,Potency,[2],inactive
same,Potency,[3],inactive
same,Z-AUC,[4],0.736 (inactive)
same,Z-AUC,[4]; [11],1.02
same,Z-AUC,[4]; measured here: PEO4 Z-AUC,1.35
same,Potency,[8]; HiBiT,7.01 µM (active)
same,"activity change, negative = inhibition",[8]; Viability,-5.13% (inactive)
CC[C@H]1CN2CCc3cc(OC)c(OC)cc3C2C[C@@H]1CC1NCCc2cc(OC)c(OC)cc21 (stereo partly specified),Potency,[8]; HiBiT,0.279 µM (active)
CC/C(=C(/c1ccc(O)cc1)c1ccc(OCCNC)cc1)c1ccccc1,Potency,[7],33.2 µM (active)
same,Potency,[2],inactive
same,Potency,[3],inactive
same,Z-AUC,[4],0.452 (inactive)
same,Z-AUC,[4]; [11],0.257
same,Z-AUC,[4]; measured here: PEO4 Z-AUC,-0.283
same,"activity change, negative = inhibition",[8]; HiBiT,-7.57% (inactive)
same,"activity change, negative = inhibition",[8]; Viability,-19.4% (inactive)
NC(=S)N/N=C/c1ncccc1N,Potency,[1],inactive
same,Potency,[2],inactive
same,Z-AUC,[4],0.978 (inactive)
same,Z-AUC,[4]; [11],0.81
same,Z-AUC,[4]; measured here: PEO4 Z-AUC,0.897
N#C/C(=C1/Nc2ccccc2S1)c1ccnc(OCc2ccc(CN3CCOCC3)cc2)n1,Potency,[1],inactive
same,Z-AUC,[4],0.822 (inactive)
same,Z-AUC,[4]; [11],0.219
same,Z-AUC,[4]; measured here: PEO4 Z-AUC,-0.057
O=C(Nc1cnccc1Cl)N1CCN(Cc2ccc3c(c2)OC(F)(F)O3)CC1,Potency,[1],inactive
same,Potency,[3],inactive
same,Z-AUC,[4],0.437 (inactive)
same,Z-AUC,[4]; [11],0.137
same,Z-AUC,[4]; measured here: PEO4 Z-AUC,0.79
C/C=C1\NC(=O)[C@H]2CSSCCC=C[C@H](CC(=O)N[C@H](C(C)C)C(=O)N2)OC(=O)[C@H](C(C)C)NC1=O,Potency,[8]; HiBiT,0.0004 µM (active)
same,"activity change, negative = inhibition",[8]; Viability,-27.6% (inactive)
CC#CC(=O)N1CC[C@@H](n2c(=O)n(-c3ccc(Oc4ccccc4)cc3)c3c(N)ncnc32)C1,Potency,[7],6.61 µM (active)
same,Potency,[6],16.6 µM (active)
same,Potency,[2],inactive
same,Potency,[3],inactive
same,Z-AUC,[4],1.04 (inactive)
same,Z-AUC,[4]; [11],0.828
same,Z-AUC,[4]; measured here: PEO4 Z-AUC,1.1
same,"activity change, negative = inhibition",[8]; HiBiT,-23.5% (inactive)
same,"activity change, negative = inhibition",[8]; Viability,-0.0272% (inactive)
CC(C)n1c(/C=C/[C@H](O)C[C@H](O)CC(=O)O)c(-c2ccc(F)cc2)c2ccccc21,outcome,[9],inactive
same,outcome,[10],inactive
same,Potency,[1],inactive
same,Z-AUC,[4],1.2 (inactive)
same,Z-AUC,[4]; [11],1.21
same,Z-AUC,[4]; measured here: PEO4 Z-AUC,1.13
